Laboratory results: PubChem BioAssay (NCI)
Several values for one entry are separate records, joined by “and”; a condition that tells them apart may be missing. Equal entries are not always repeated. This is part of a sample that, as a whole, favours compounds with a hit. Of some 83,000 tested, about 20% had one in any assay.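 Activity criterion: percent growth below 10, measured after cells in 96-well plates were exposed to a single compound concentration for 48 hours.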 Activity calls are given as the source filed them.

Test system: SK-MEL-28 melanoma
Test: NCI-60 one-dose screen, 48 h (100 = growth as untreated, 0 = no growth, -100 = all killed)
Conditions: 10 µM
Method: Growth inhibition of the SK-MEL-28 human tumor cell line is measured as a screen for anti-cancer activity. Cells are grown in 96 well plates and exposed to the test compound for 48 hours. Compounds are tested at a single concentration, which is 10^-5 M for most compounds. The reported endpoint is percent growth (GI% or GIPRCNT), where numbers from 0 - 100% represent growth inhibition, and numbers from -100% - 0 represent cell death. For example, a value of 40 represents 60% growth inhibition. A value of 0 means no net growth occurred over the course of the experiment. A value of -40 indicates 40% of cells at the beginning of the experiment died by the end of the experiment. A value of -100 means all cells are dead at the end of the experiment.
NCI-60 Human Tumor Cell Lines Screen was performed using the standard one-dose NCI protocol, which is described in more detail at https://dtp.cancer.gov/discovery_development/nci-60/default.htm.
Compounds with GIPRCNT values below 10 were considered active. Activity score was based on GIPRCNT using the following formula: […]
Score is 0 for GIPRCNT values of 100 or above, 50 for GIPRCNT values of 0, and 100 for GIPRCNT values of -100.

SMILES	growth
CC1=C(CCC=NNC(N)=O)C2=C(C)C3(CC3)[C@@](C)(O)C(=O)C2=C1	-48.8% (active)
COc1cc(OC)c(S(=O)(=O)N(CCCl)CCCl)cc1C(=O)/C=C/c1ccc(Cl)cc1	92.3% (inactive)
CN1C(=O)[C@]23SSC1(C)C(=O)N2[C@H]1Nc2ccccc2C1([C@@]12c4ccccc4N[C@@H]1N1C(=O)C4(C)SS[C@]1(C(=O)N4C)[C@H]2O)[C@@H]3O (some centres undefined)	-96.5% (active)
O=C(CCCc1ccc(N(CCCl)CCCl)cc1)OCc1ccccc1	101% (inactive)
Cc1ccc(CNc2nc3ccc(OC/C(=C/F)CN)cc3o2)cn1	107% (inactive)
CC1=C[C@H]2O[C@@H]3C[C@@H](O)[C@](C)([C@@]2(C)CC1)[C@@]31CO1	27.1% (inactive)
COc1cc2c(cc1OC)[C@@H]1N(CC2)C(=O)c2ccccc2[C@@]1(C)C(=O)O	113% (inactive)
C/C=C/CC(C)C(O)[C@H](NC(=O)[C@@H]1CCCN1C(=O)C(C)(C)NC(=O)CCCCCCCCC)C(=O)NC(C)(C)C(=O)N[C@@H](CCC(N)=O)C(=O)N[C@H](CCC(N)=O)C(=O)NC(C)(C)C(=O)NC(C)(C)C(=O)N[C@@H](CCC(N)=O)C(=O)N[C@H](CC(C)C)C(=O)N[C@H](CO)CC(C)C (some centres undefined)	-84.9% (active) and -100% (active)
CC1=C(CN(O)C(N)=O)C2=C(C)C3(CC3)[C@](C)(O)C(=O)C2=C1	-28.4% (active)
C/C=C/CC(C)C(O)[C@H](NC(=O)[C@@H]1CCCN1C(=O)C(C)(C)NC(=O)CCCCCCCCC)C(=O)N[C@@](C)(CC)C(=O)N[C@@H](CCC(N)=O)C(=O)N[C@H](CCC(N)=O)C(=O)NC(C)(C)C(=O)NC(C)(C)C(=O)N[C@@H](CCC(N)=O)C(=O)N[C@H](CC(C)C)C(=O)N[C@H](CO)CC(C)C (some centres undefined)	-92.6% (active) and -78.4% (active)
CC1=C(CN(O)C(N)=O)C2=C(C)C3(CC3)[C@@](C)(O)C(=O)C2=C1	-33% (active)
CC1=C2C(=C[C@@](C)(C=O)[C@@H]2O)C(=O)[C@](C)(O)C12CC2	-8.99% (active)
C=C1[C@@H](C)C2[C@H](Cc3ccccc3)NC(=O)[C@]23[C@H](OC(C)=O)/C=C/[C@@](C)(O)C(=O)[C@@H](C)C/C=C/[C@H]3[C@@H]1O (some centres undefined)	87.1% (inactive)
N#Cc1c(-n2c(Br)c(Br)c3cc(Br)ccc32)[nH]c2c(Br)cc(Br)cc12	5.46% (active)
COc1cc(C)c(-c2ccc(OC)c(=O)cc2C)c(OC)c1OC	47.9% (inactive) and 103% (inactive)
COc1cc2c(O[C@@H]3OC[C@H](O)[C@H](O)[C@H]3O)c3c(c(-c4ccc5c(c4)OCO5)c2cc1OC)C(=O)OC3	40.8% (inactive)
CC(=O)O[C@@H]1[C@@H]2O[C@H]2[C@@](C)(O)C(=O)[C@@H](C)C/C=C/[C@H]2[C@@H]3O[C@]3(C)[C@@H](C)C3[C@H](Cc4ccccc4)NC(=O)[C@@]312 (some centres undefined)	71% (inactive)
C/C=C/CC(C)C(O)[C@H](NC(=O)[C@@H]1CCCN1C(=O)C(C)(C)NC(=O)CCCCCCC)C(=O)N[C@@](C)(CC)C(=O)N[C@@H](CCC(N)=O)C(=O)N[C@H](CCC(N)=O)C(=O)NC(C)(C)C(=O)NC(C)(C)C(=O)N[C@@H](CCC(N)=O)C(=O)N[C@H](CC(C)C)C(=O)N[C@H](CO)CC(C)C (some centres undefined)	107% (inactive) and -74.9% (active)
CC1=C[C@H]2O[C@@H]3C[C@H]4OC(=O)/C=C\C=C\[C@H]([C@@H](C)O)OCC/C(C)=C/C(=O)OC[C@@]2(CC1)[C@]4(C)[C@]31CO1	-38.6% (active)
NC1CCc2cc(O)c(O)cc2C1 (centres undefined)	87.1% (inactive)

SMILES	growth
CC(C)(O)/C=C/C(=O)[C@](C)(O)[C@H]1[C@H](O)C[C@@]2(C)[C@H]3CC=C4[C@@H](C[C@H](O)C(=O)C4(C)C)[C@]3(C)C(=O)C[C@]12C	-7.52% (active)
CC1=C2C(=C[C@@](C)(COC(=O)c3ccc(S(=O)(=O)F)cc3)[C@@H]2OC(=O)c2ccc(S(=O)(=O)F)cc2)C(=O)[C@](C)(O)C12CC2	7.54% (active)
CC(=O)O[C@@H]1C[C@H]2O[C@@H]3C=C(C)CC[C@]3(C)[C@]1(C)[C@]21CO1	-1.27% (active)
CC1=C2C(=C[C@@](C)(COC(=O)c3ccc(S(=O)(=O)F)cc3)[C@@H]2O)C(=O)[C@](C)(O)C12CC2	-66.3% (active)
N#Cc1nc(-c2ccccc2)oc1N1CCC(S(=O)(=O)F)CC1	104% (inactive)
C/C=C\C(=O)O[C@@H]1CC2O[C@@H]3C=C(C)C(=O)C[C@]3(C)[C@]1(C)[C@]21CO1	-20.9% (active)
C[C@@H]1C[C@H]2C(=O)O[C@@H](C)C(NC(=O)[C@H](Cc3cc(F)cc(F)c3)NC(=O)Nc3ccc(OS(=O)(=O)F)cc3)C(=O)N3CCC[C@H]3C(=O)N3CCO[C@H](C)[C@H]3C(=O)N[C@@H](CO)C(=O)N2C1 (some centres undefined)	40.5% (inactive)
CCCCCCCCCC(=O)N[C@@](C)(CC)C(=O)N1CCC[C@H]1C(=O)N[C@@H](CC(C)C)C(=O)N[C@@](C)(CC)C(=O)N[C@@H](CCC(N)=O)C(=O)N[C@H](CCC(N)=O)C(=O)NC(C)(C)C(=O)NC(C)(C)C(=O)N[C@@H](CCC(N)=O)C(=O)N[C@H](CC(C)C)C(=O)N[C@H](CO)CC(C)C	-97.1% (active) and -100% (active)
COC1[C@@H]2C[C@H]3C(C)(C)O[C@@](C/C=C(/C)C(=O)O)(C2=O)[C@]32Oc3c(CC=C(C)C)c4c(c(O)c3C(=O)[C@H]12)C=CC(C)(C)O4 (some centres undefined)	-61.4% (active)
CC(C)=CCc1c2c(c(O)c3c1O[C@]14C(=C[C@@H]5C[C@H]1C(C)(C)O[C@@]4(C/C=C(/C)C(=O)O)C5=O)C3=O)C=CC(C)(C)O2	-88.2% (active)
C/C=C/CC(C)C(O)[C@H](NC(=O)[C@@H]1CCCN1C(=O)C(C)(C)NC(=O)CCCCCCCCC)C(=O)N[C@@](C)(CC)C(=O)N[C@@H](CCC(N)=O)C(=O)N[C@H](CCC(N)=O)C(=O)NC(C)(C)C(=O)N[C@@](C)(CC)C(=O)N[C@@H](CCC(N)=O)C(=O)N[C@H](CC(C)C)C(=O)N[C@H](CO)CC(C)C (some centres undefined)	104% (inactive) and -100% (active)
CC1=C[C@H]2O[C@@H]3C[C@H]4OC(=O)/C=C\C=C\[C@H]([C@@H](C)O)OCC[C@@H](C)[C@H](O)C(=O)OC[C@@]2(CC1)[C@]4(C)[C@]31CO1	-49.1% (active)
CN(CCF)/N=N/c1nc[nH]c1C(N)=O	49.3% (inactive)
C[C@@H]1CCC/C=C/[C@H]2C[C@@H](O)C[C@@H]2[C@@H](O)/C=C/C(=O)O1	18.3% (inactive)
CCC(C)[C@H]1C(=O)O[C@H](C(C)C)C(=O)N(C)[C@@H](C(C)C)C(=O)O[C@H](C(C)C)C(=O)N(C)[C@@H](C(C)C)C(=O)O[C@H](C(C)C)C(=O)N1C (some centres undefined)	34.4% (inactive)
CC1=C2C(=C[C@@](C)(COS(C)(=O)=O)[C@@H]2O)C(=O)[C@](C)(O)C12CC2	-28.4% (active)
CC1=C2C(=O)[C@](C)(CO)C=C2C(=O)[C@](C)(O)C12CC2	17.9% (inactive)
COc1cccc2c1cc([N+](=O)[O-])c1c(C(=O)O)cc3c(c12)OCO3	112% (inactive)
COC(=O)[C@H]1[C@@H](O)[C@@]2(O)c3c(OC)cc(OC)cc3O[C@@]2(c2ccc(OC)cc2)[C@@H]1c1ccccc1	-19.2% (active)
